From PubChem BioAssay (Tox21)
Results filed as inconclusive are left out. Calls of active or inactive are those of the source. Unless noted, calls come from the whole dose curve; as a rule, active = well fitted curve in the direction sought with a large enough effect in the repeat runs; inconclusive = weak or mixed curves; inactive = no such curve, though single readings can be large; an effect the other way counts as inactive or inconclusive.

Experiments:
[1] = A CellTox Green Cytotoxicity Assay to monitor cytotoxicity in HEK293 cells - 16 hour (AID 1224888); note: nearly all actives have a fitted effect of over 35% in size
Outline: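 HEK293 cells, 600/well, were preincubated 5 hours and then exposed to compounds at 37 C for up to 40 hours. A cell-impermeant cyanine dye staining dead-cell DNA was read by fluorescence at 0, 8, 16, 24, 32 and 40 h time points.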

[2] = A CellTox Green Cytotoxicity Assay to monitor cytotoxicity in HepG2 cells - 8 hour (AID 1224890); note: nearly all actives have a fitted effect of over 45% in size
Outline: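 HepG2 cells, 600/well, preincubated 5 h with CellTox Green dye, then exposed to Tox21 compounds in DMSO at 37 C for up to 40 h. Dead-cell DNA fluorescence read at the indicated time point.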

[3] = qHTS assay to identify small molecule antagonists of the estrogen receptor alpha (ER-alpha) signaling pathway using the BG1 cell line in the presence of 0.1 nM 17-beta-estradiol - cell viability counter screen (AID 1259241); note: nearly all actives have a fitted effect of over 40% in size
Outline: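 Measures cytotoxicity alongside the ER-alpha antagonist readout: VM7Luc4E2 cells, charcoal-stripped serum, 0.1 nM 17beta-estradiol final, 22 hr compound incubation at 37C, CellTiter-Fluor fluorescence.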

[4] = qHTS assay to identify small molecule antagonists of the androgen receptor (AR) signaling pathway using the MDA cell line in the presence of 0.5 nM R1881 - cell viability counter screen (AID 1259242); note: nearly all actives have a fitted effect of over 45% in size
Outline: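 MDA-kb2 cells (MMTV-luciferase, AR/GR responsive) were treated with compounds plus 0.5 nM R1881 (final) for 16 hr at 37C, 0% CO2. Viability was then read in the same wells as live-cell protease fluorescence (CellTiter-Fluor, 30 min).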

[5] = target: Estrogen receptor (Homo sapiens) (UniProt P03372); assay: qHTS assay to identify small molecule antagonists of the estrogen receptor alpha (ER-alpha) signaling pathway using the BG1 cell line in the presence of 0.1 nM 17-beta-estradiol (AID 1259244); note: nearly all actives have a fitted effect of over 50% in size
Outline: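 VM7Luc4E2 cells (endogenous full-length ER-alpha, 4×ERE-luciferase), kept 5 days in phenol red-free, charcoal-stripped FBS medium; 4,000 cells/well. Compounds added with 0.1 nM (final) 17beta-estradiol, 22 hr at 37C; luminescence read with ONE-Glo after 30 min.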

[6] = qHTS assay to identify small molecule phospholipidosis (PLD) inducers (AID 1259344; active = well fitted curve in the direction sought with a large enough effect; an effect the other way counts as inactive or inconclusive)
Outline: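 Quantitative HTS in HepG2: compound plus LipidTOX Red dye for 24 h, paraformaldehyde fixation with Hoechst 33342, widefield high-content imaging; amiodarone as positive and DMSO as negative control.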

[7] = qHTS assay to identify small molecule HDAC inhibitors (AID 1259364); note: nearly all actives have a fitted effect of over 45% in size; note: potency is the fitted concentration of half-maximal effect; for activity change, negative = inhibition: top concentration of the series differs between compounds
Outline: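 Wild-type HCT-116 cells, plated overnight at 37 C, exposed to compounds 2 hr at 37 C; luminogenic HDAC-Glo substrate then added 30 min at room temperature. Luminescence reports relative endogenous class I/II HDAC activity.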

[8] = qHTS assay to identify small molecule HDAC inhibitors - cell viability counter screen (AID 1259365); note: series mostly up to about 92 µM; nearly all actives have a fitted effect of over 50% in size
Outline: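 Following a 2hr exposure of overnight-plated wild-type HCT-116 cells to DMSO-delivered compounds, CellTiter-Glo was added and luminescence recorded after 30min at room temperature.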

[9] = qHTS assay to identify small molecule agonists of the sonic hedgehog signaling (Shh) pathway - cell viability counter screen (AID 1259366); note: nearly all actives have a fitted effect of over 50% in size
Outline: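 After a 4hr attachment at 37C, NIH/3T3 cells bearing an integrated Gli1-driven luciferase reporter were dosed with compounds. Treatment lasted 24hr, with the final hour including CellTiter-Fluor for a fluorescence viability measurement.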

[10] = qHTS assay to identify small molecule antagonists of the sonic hedgehog signaling (Shh) pathway - cell viability counter screen (AID 1259367); note: nearly all actives have a fitted effect of over 55% in size
Outline: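 Seed 3T3 Gli1-Luc cells at 2,000 per well; incubate 4 hr; add compound in DMSO, then conditioned medium; incubate at 37C with 5% CO2; add CellTiter-Fluor after 23 hr; read fluorescence 1 hr later.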

[11] = qHTS assay to identify small molecule agonists of the sonic hedgehog signaling (Shh) pathway (AID 1259368; calls by dose curve;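 note: NIH/3T3-derived 3T3Gli1-Luc cells carrying a stable Gli1-driven firefly luciferase reporter; series mostly up to about 92 µM; nearly all actives have a fitted effect of over 15% in size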)
Outline: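 NIH/3T3-derived 3T3Gli1-Luc cells with stably integrated Gli1-driven firefly luciferase, 2,000 cells/well, compounds added after 4 hr. Incubated 24 hr at 37C, 5% CO2; luminescence read after 30 min with luciferase reagent at room temperature.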

[12] = qHTS assay to identify small molecule antagonists of the sonic hedgehog signaling (Shh) pathway (AID 1259369; calls by dose curve; note: nearly all actives have a fitted effect of over 45% in size)
Outline: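 NIH/3T3-derived Gli1-Luc reporter cells plated 4 h, dosed with compound, then stimulated with conditioned medium for 24 h at 37 C. Firefly luciferase luminescence read after 30 min with detection reagent at room temperature.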

[13] = qHTS assay to identify small molecule agonists of the androgen receptor (AR) signaling pathway in the presence of an antagonist - cell viability counter screen (AID 1259379);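 note: MDA-kb2 human breast cancer cells carrying an MMTV luciferase reporter; series mostly up to about 92 µM; nearly all actives have a fitted effect of over 25% in size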
Outline: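 MDA-kb2 cells (MMTV-luciferase, AR/GR), 3,000/well, 5 h attachment, then 3.0 µM nilutamide (final) and compounds at 15 concentrations. Viability by CellTiter-Fluor fluorescence after 16 h at 37 °C, 0% CO2, in the reporter wells.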

[14] = qHTS assay to identify small molecule agonists of the estrogen receptor beta (ER-beta) signaling pathway - cell viability counter screen (AID 1259380); note: nearly all actives have a fitted effect of over 30% in size
Outline: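 ER-beta-UAS-bla HEK293T cells in medium with 2% charcoal-stripped FBS, pre-incubated 6 hr, then treated 16 hr at 37C. Cytotoxicity read in the same wells by CellTiter-Glo luminescence after 30 min at room temperature.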

[15] = qHTS RealTime-Glo MT Cell Viability Assay in HepG2 cells - 0 hour (AID 1224889); note: nearly all actives have a fitted effect of over 50% in size
Outline: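 Real-time, nonlytic viability: 600 HepG2 cells/well mixed with NanoLuc enzyme plus prosubstrate; 5 h settle, compound (DMSO) added by pintool; luminescence monitored over 40 h at 37 C.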

[16] = target: Estrogen receptor beta (Homo sapiens) (UniProt Q92731); assay: qHTS assay to identify small molecule agonists of the estrogen receptor beta (ER-beta) signaling pathway (AID 1259377; active = well fitted activation curve with a large enough effect in the signal ratio in the repeat runs, not every such curve was filed as active; the % refers to the signal ratio)
Outline: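 In HEK293T cells bearing a UAS-beta-lactamase reporter under ER-beta control, DMSO-delivered compounds were incubated for 16 hr at 37C. Activity was detected as fluorescence 2 hours after LiveBLAzer B/G FRET substrate addition.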

[17] = target: Estrogen receptor beta (Homo sapiens) (UniProt Q92731); assay: qHTS assay to identify small molecule antagonists of the estrogen receptor beta (ER-beta) signaling pathway (AID 1259378; active = well fitted inhibition curve with a large enough effect in the signal ratio in the repeat runs, not every such curve was filed as active; the % refers to the signal ratio)
Outline: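 ER-beta-UAS-bla HEK293T cells in 2% charcoal-stripped FBS medium treated with compound plus 1nM final 17-beta-estradiol for 16 hr at 37C. Beta-lactamase reporter read by FRET substrate fluorescence after 2 hours at room temperature.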

[18] = qHTS assay to identify small molecule antagonists of the estrogen receptor beta (ER-beta) signaling pathway - cell viability counter screen (AID 1259382); note: series mostly up to about 92 µM; nearly all actives have a fitted effect of over 55% in size
Outline: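 ER-beta-UAS-bla HEK293T cells in 2% charcoal-stripped FBS medium, treated with compound plus 1 nM 17-beta-estradiol for 16 h at 37C. Viability read by CellTiter-Glo luminescence after 30 min at room temperature in the same wells.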

[19] = target: Androgen receptor (Homo sapiens) (UniProt P10275); assay: qHTS assay to identify small molecule antagonists of the androgen receptor (AR) signaling pathway using the MDA cell line in the presence of 0.5 nM R1881 (AID 1259243); note: nearly all actives have a fitted effect of over 50% in size
Outline: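 MDA-kb2 cells (MMTV-luciferase, responsive to AR and GR) at 3,000/well, rested 5 h at 37C, 0% CO2, then given compounds plus 0.5 nM R1881 (final) for 16 hr. Luciferase read with ONE-Glo after 30 min at room temperature.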

[20] = target: Androgen receptor (Homo sapiens) (UniProt P10275); assay: qHTS assay to identify small molecule agonists of the androgen receptor (AR) signaling pathway in the presence of an antagonist (AID 1259381; calls by dose curve; note: nearly all actives have a fitted effect of over 15% in size)
Outline: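 MDA-kb2 cells carrying MMTV-luciferase (AR/GR responsive), 3,000 cells/well, co-treated with 3.0 uM nilutamide final. Compounds at 15 concentrations, 16 hr at 37C without CO2. Luciferase luminescence read after 30 min with ONE-Glo.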
% is set by controls: 0 for no effect and ±100 for the full control effect.

Estrogen receptor (Homo sapiens), sequence (P03372 whole entry, looked up): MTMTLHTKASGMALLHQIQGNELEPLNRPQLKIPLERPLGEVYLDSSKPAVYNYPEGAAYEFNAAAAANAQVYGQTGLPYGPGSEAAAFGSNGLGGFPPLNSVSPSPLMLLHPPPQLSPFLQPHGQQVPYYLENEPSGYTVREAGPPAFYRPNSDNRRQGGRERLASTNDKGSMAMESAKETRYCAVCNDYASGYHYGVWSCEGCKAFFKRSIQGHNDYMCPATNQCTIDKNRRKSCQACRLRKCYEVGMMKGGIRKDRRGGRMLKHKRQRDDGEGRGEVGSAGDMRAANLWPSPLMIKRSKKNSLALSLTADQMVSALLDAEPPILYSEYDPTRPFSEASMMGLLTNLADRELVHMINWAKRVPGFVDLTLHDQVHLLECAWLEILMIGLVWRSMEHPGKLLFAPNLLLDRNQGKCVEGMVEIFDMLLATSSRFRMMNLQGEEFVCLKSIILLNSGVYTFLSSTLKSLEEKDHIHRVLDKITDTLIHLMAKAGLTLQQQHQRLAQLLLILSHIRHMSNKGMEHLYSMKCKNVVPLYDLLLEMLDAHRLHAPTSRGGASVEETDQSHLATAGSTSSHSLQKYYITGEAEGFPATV
Estrogen receptor beta (Homo sapiens), sequence (Q92731 whole entry, looked up): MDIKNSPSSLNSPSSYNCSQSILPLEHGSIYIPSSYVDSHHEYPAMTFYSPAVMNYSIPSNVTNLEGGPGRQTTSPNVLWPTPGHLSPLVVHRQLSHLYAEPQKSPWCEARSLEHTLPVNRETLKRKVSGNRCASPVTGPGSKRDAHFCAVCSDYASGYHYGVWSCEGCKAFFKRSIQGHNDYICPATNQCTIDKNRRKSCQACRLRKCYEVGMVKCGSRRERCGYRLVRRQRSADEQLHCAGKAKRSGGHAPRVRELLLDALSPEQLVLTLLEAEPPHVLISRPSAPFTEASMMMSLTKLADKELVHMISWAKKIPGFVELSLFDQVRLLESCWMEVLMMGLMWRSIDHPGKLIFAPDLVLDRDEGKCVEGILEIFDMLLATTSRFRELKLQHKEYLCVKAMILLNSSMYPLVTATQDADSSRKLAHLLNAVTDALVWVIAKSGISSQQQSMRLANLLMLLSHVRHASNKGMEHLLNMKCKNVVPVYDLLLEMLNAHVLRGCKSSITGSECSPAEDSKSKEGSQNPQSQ
Androgen receptor (Homo sapiens), sequence (P10275 whole entry, looked up): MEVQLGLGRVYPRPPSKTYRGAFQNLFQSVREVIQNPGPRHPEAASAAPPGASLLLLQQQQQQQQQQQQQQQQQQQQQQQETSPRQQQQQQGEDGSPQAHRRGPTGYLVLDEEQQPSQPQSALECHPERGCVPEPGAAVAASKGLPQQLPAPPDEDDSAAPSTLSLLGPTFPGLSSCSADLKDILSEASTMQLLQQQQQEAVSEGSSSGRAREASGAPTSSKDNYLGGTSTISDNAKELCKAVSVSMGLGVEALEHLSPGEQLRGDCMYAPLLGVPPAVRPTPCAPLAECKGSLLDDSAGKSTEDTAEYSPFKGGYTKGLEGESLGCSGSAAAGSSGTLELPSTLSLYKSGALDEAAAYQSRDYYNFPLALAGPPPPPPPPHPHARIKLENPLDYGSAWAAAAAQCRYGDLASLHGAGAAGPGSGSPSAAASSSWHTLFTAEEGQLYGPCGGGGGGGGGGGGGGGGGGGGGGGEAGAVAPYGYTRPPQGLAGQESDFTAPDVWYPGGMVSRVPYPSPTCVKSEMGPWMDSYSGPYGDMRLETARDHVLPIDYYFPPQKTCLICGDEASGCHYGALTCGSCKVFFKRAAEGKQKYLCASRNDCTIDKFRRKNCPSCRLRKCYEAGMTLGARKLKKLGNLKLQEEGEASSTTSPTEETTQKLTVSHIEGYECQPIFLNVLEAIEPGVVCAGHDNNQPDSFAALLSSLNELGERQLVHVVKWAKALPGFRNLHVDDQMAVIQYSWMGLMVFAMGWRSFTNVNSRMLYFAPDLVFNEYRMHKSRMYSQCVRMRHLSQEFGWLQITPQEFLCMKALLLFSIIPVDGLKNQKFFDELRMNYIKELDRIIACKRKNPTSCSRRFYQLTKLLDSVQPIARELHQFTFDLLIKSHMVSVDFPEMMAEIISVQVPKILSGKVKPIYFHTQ

C[C@@H]1CC[C@@]2(OC1)O[C@H]1C[C@H]3[C@@H]4CC[C@H]5C[C@@H](O)CC[C@]5(C)[C@H]4CC(=O)[C@]3(C)[C@H]1[C@@H]2C
inactive: activity change [1] -0.0716% [at 6.97 µM, stronger effect = higher value] | cytotoxicity increase [2] -0.434% [at 6.97 µM] | activity change, negative = cytotoxicity [3] -0.428% [at 8.39 µM] | viability change, negative = cytotoxic [4] 4.91% [at 8.39 µM] | activity change, negative = inhibition [5] 0.329% [at 8.39 µM] | Potency [6] | activity change, negative = inhibition [7] 8.02% [at 8.39 µM] | activity change, negative = cytotoxicity [8] 4.19% [at 8.39 µM] | viability change, negative = cytotoxic [9] -4.38% [at 8.39 µM] | viability change, negative = cytotoxic [10] 0.938% [at 8.39 µM] | activity change [11] -0.0264% [at 8.39 µM] | activity change, negative = inhibition [12] 0.87% [at 8.39 µM] | activity change, negative = cytotoxicity [13] 0.258% [at 8.39 µM] | activity change, negative = cytotoxicity [14] 3.8% [at 8.39 µM]

COc1cc2nc(N3CCN(C(=O)C4CCCO4)CC3)nc(N)c2cc1OC (centres undefined)
inactive: Potency [1] | Potency [15] | outcome [3] | outcome [4] | outcome [5] | Potency [6] | outcome [8] | outcome [9] | outcome [10] | outcome [11] | Potency [12] | Potency [16] | outcome [17] | outcome [13] | Potency [14] | outcome [18]
active: Potency [7] 3.35 µM

CC(C)(Sc1cc(C(C)(C)C)c(O)c(C(C)(C)C)c1)Sc1cc(C(C)(C)C)c(O)c(C(C)(C)C)c1
inactive: Potency [1] | Potency [15] | outcome [3] | outcome [4] | outcome [8] | outcome [9] | outcome [10] | outcome [11] | Potency [12] | Potency [16] | outcome [17] | outcome [13] | Potency [14] | outcome [18]

NC(=O)CC[C@@H](N)C(=O)O
inactive: Potency [1] | Potency [15] | outcome [3] | outcome [4] | Potency [6] | Potency [7] | outcome [8] | outcome [9] | outcome [10] | outcome [11] | Potency [12] | Potency [16] | outcome [13] | Potency [14] | outcome [18]

CCCC(C)C(O)CC (centres undefined)
inactive: Potency [1] | Potency [15] | outcome [3] | outcome [4] | Potency [7] | outcome [8] | outcome [9] | outcome [10] | outcome [11] | Potency [12] | Potency [16] | outcome [17] | outcome [13] | Potency [14] | outcome [18]

Cc1cc(O)c(Cl)cc1C
inactive: Potency [1] | Potency [15] | outcome [3] | outcome [4] | outcome [5] | Potency [7] | outcome [8] | outcome [9] | outcome [10] | outcome [11] | Potency [12] | Potency [16] | outcome [17] | outcome [13] | Potency [14] | outcome [18]

O=C1CC2(CCCC2)CC(=O)N1CCNCC1COc2ccccc2O1 (centres undefined)
inactive: Potency [1] | Potency [15] | outcome [3] | outcome [4] | Potency [6] | Potency [7] | outcome [8] | outcome [9] | outcome [10] | outcome [11] | Potency [12] | Potency [16] | outcome [17] | outcome [13] | Potency [14] | outcome [18]

COC(=O)c1cc(Cl)c(NC(C)=O)cc1OC
inactive: Potency [1] | Potency [15] | outcome [3] | outcome [4] | Potency [19] | Potency [7] | outcome [8] | outcome [9] | outcome [10] | outcome [11] | Potency [12] | Potency [16] | outcome [17] | outcome [13] | Potency [14] | outcome [20] | outcome [18]
